We go through 27 compounds from PubChem BioAssay AID686979 (National Center for Advancing Translational Sciences (NCATS), 2013).

Molecules are shown by their SMILES. In all, about 420,000 compounds went through this assay and about 50,000 (12%) were called active. Roughly 26% stayed inconclusive and do not appear here. The call rests on the fitted dose curve; in most records, active means well fitted inhibition curve with a large enough effect; inconclusive means small, poorly fitted or top-dose-only effect; inactive means flat fitted curve, though single readings scatter. What follows is part of a selection rich in actives, with near analogues and random picks from the rest. A call without a number means that no potency is given here.
Potency means the concentration at half of the fitted maximal effect.

This assay is described as follows: qHTS for Inhibitors of human tyrosyl-DNA phosphodiesterase 1 (TDP1): qHTS in cells in presence of CPT. Further: nearly all actives have a fitted effect of over 55% in size. The note with it: chicken DT40 Tdp1-/-;hTDP1 cells + 20 nM CPT, ATP luminescence, 48 h; series mostly up to 46.2 µM. The essentials: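 Chicken DT40 Tdp1-/- cells stably complemented with human TDP1 were seeded at 400 cells/well in medium containing 20 nM camptothecin, exposed to pin-transferred compounds, and grown at 37 °C for at least 48 hr. Viability was read as ATP luminescence.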
For the compound `Cc1cccc(C)c1NC(=O)CCS(=O)(=O)c1cccc2nsnc12`, the Potency result is “inactive”.

For the compound `CCCc1cc(C(=O)Nc2ccc(C(=O)OC)cc2)cs1`, the Potency result is “inactive”.

`CCOC(=O)c1c(NC(=O)/C=C/c2ccc(OC)cc2)sc2c1CCC(C)C2` (configuration not stated): the Potency result was “inactive”.

For `O=C(CCc1ccccc1)Nc1ncc([N+](=O)[O-])s1`, the Potency is 20.6 µM (active).

For `COc1ccccc1CNC(=O)Cn1c(=O)oc2cc(Cl)ccc21`, the Potency entry is “inactive”.

As for `CCCCn1c(N)c(N(CCOC)C(=O)c2sc3ccccc3c2Cl)c(=O)[nH]c1=O`, the Potency entry was “inactive”.

For `CC1C(=O)N(Cc2ccccc2)c2ccccc2N1C(=O)c1ccccc1` (configuration not stated), the Potency was 23.1 µM (active).

With `COc1ccc2[nH]c3ccc(OC)cc3c2c1`, the Potency entry is “inactive”.

On to `COc1ccc(-n2c(-c3ccc(Cl)cc3)n[nH]c2=S)c(OC)c1`, for which the Potency result is “inactive”.

With `N#CC1=C(N)Oc2c(sc3ccccc23)C1c1ccco1` (configuration not stated), the Potency was 7.31 µM (active).

Consider `CCN(CC)CCn1cnc2c1c(=O)n(CCOC(=O)c1cc(OC)c(OC)c(OC)c1)c(=O)n2C`, for which the Potency entry is “inactive”.

On to `Cc1cc(C(=O)Nc2nnc(C3CC3)s2)c(C)s1`, for which the Potency entry is “inactive”.

As for `CCCOc1ccc(Cc2c(O)nc(SC)[nH]c2=O)cc1C`, the Potency entry is “inactive”.

Take `COc1cccc(/C=N/NC(=O)c2[nH]nc3c2CCc2ccccc2-3)c1O`: the Potency was 2.31 µM (active).

As to `Cc1ccc(C(=O)N/C(=C\c2cn(C)c3ccccc23)C(=O)N2CCN(C)CC2)cc1`, the Potency entry is “inactive”.

Regarding `CCOC(=O)c1ccc(NC(=O)Cn2c(=O)n(-c3ccc(C)cc3)c(=O)c3c2cnn3C)cc1`, the Potency entry was “inactive”.

For the compound `NC(=O)CSc1nnc(-c2cccc(S(=O)(=O)N3CCOCC3)c2)o1`, the Potency result is “inactive”.

With `CCN(CC)CCOc1ccc2c(c1)C(=NNC(=O)c1ccccn1)c1cc(OCCN(CC)CC)ccc1-2`, the Potency is 5.17 µM (active).

As to `CCC(c1nnnn1C1CCCC1)N(Cc1cccs1)Cc1cc2cccc(C)c2[nH]c1=O` (configuration not stated), the Potency is 20.6 µM (active).

Turning to `COc1cccc(NC(=O)C(Sc2nc3ccccc3c(=O)n2CC(C)C)c2ccccc2)c1` (configuration not stated), the Potency result is “inactive”.

In the case of `CCCOc1ccc(/C(O)=C2/C(=O)C(=O)N(CCN(C)C)C2c2ccc(OC)c(OC)c2)cc1` (configuration not stated), the Potency entry was “inactive”.

For `O=C(NN1C(=O)C2C3C=CC(C3)C2C1=O)c1ccco1` (configuration not stated), the Potency entry is “inactive”.

As to `CCCOC(=O)c1ccc(N2C(=O)c3ccccc3C2=O)cc1`, the Potency result was “inactive”.

Turning to `COc1cccc(Cn2c(=O)c(-c3ccccc3)nc3cnc(OC)nc32)c1`, the Potency entry was “inactive”.

Take `Cc1c(C(=O)NC2CCCCC2)oc2ccccc12`: the Potency result was “inactive”.

Regarding `CCn1c(C)cc(=O)cc1-c1ccc(Cl)cc1`, the Potency result was “inactive”.

`COc1cc(OC)cc(-c2nnc(N(C)C(=O)c3ccncc3)s2)c1`: the Potency entry was “inactive”.
